Inconclusive results are not listed. Calls of active or inactive are those of the source. Calls come from the whole dose curve; as a rule, active = well fitted inhibition curve with a large enough effect; inconclusive = small, poorly fitted or top-dose-only effect; inactive = flat fitted curve, though single readings scatter.
molecular target: Aldehyde dehydrogenase, mitochondrial (Homo sapiens) (UniProt P05091); assay: qHTS for Inhibitors of the Aldehyde Dehydrogenase Family (ALDH2) Primary screen (AID 2061308); details: ALDH2 enzyme inhibition qHTS, 1536-well; series mostly up to 56 µM; activity change, negative = inhibition: at the top concentration;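 note: plate controls were vehicle for no effect and reference inhibitor for full effect; nearly all actives have a fitted effect of over 55% in size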

| SMILES | activity change, negative = inhibition | Potency |
| --- | --- | --- |
| COc1cc(OC)cc(C2=Nn3c(nnc3-c3ccccc3O)SC2)c1 | 4.09% (inactive) |  |
| CCOc1ccc(CCNC(=O)c2cc3ccccc3n2Cc2ccc(Cl)c(F)c2)cc1OCC | 8.12% (inactive) |  |
| Cc1ccc(-c2nccc(=O)n2CC(=O)N(C)C(C)c2ccco2)cc1 (stereo not given) | -11% (inactive) |  |
| COc1ccc(-c2nc(Nc3ccc(F)c(F)c3)c3ccccc3n2)cc1 | -5.6% (inactive) |  |
| O=C(OCC#CCSc1nnc(-c2cccc3ccccc23)o1)c1ccc(OC(F)(F)F)cc1 | 3.45% (inactive) |  |
| Cc1cc(C)nc(NC(=S)N2CCN(Cc3cccc4ccccc34)CC2)c1 | -3.68% (inactive) |  |
| O=C1CCc2cc(S(=O)(=O)NCc3ccccc3)ccc2N1 | 15.8% (inactive) |  |
| Oc1ccc(CNCc2ccc3c(c2)OCO3)c2cccnc12 | -4.61% (inactive) |  |
| Oc1cc(-c2ccncc2)cc2cccnc12 | 4.85% (inactive) |  |
| FC(F)(F)c1cc(-c2ccc(CNc3nc(C4CCCC4)nc4ccccc34)cc2)ccn1 | 2.11% (inactive) |  |
| O=S(=O)(c1ccc2c(c1)OCCCO2)N1CCN(S(=O)(=O)c2c(F)cccc2F)CC1 | -4.11% (inactive) |  |
| Cc1cnc(-c2ccccc2C(C)C)nc1NCc1ccc(-c2ccnc(C(F)(F)F)c2)cc1 | 9.1% (inactive) |  |
| Cc1ccc(NS(=O)(=O)c2ccc3c(c2)CCC(=O)N3)cc1F | 8.18% (inactive) |  |
| Cc1nc(CNc2ncnc3ccc(-c4oc(-c5ccccc5)nc4C)cc23)cs1 | -5.64% (inactive) |  |
| C/C=C\C1=CCCC1Nc1ncnc2ccc(-c3c(C)noc3C)cc12 (stereo not given) | 10.4% (inactive) |  |
| CCN(CC)C(=O)c1cc(S(=O)(=O)Cc2ccccc2)c(N2CCC(c3ccccc3)CC2)cc1N(CC)CCN(C)C |  | inactive |
| COc1ccccc1NC(=O)c1cc(-c2ccc(C)c(C)c2)nc2ccccc12 | 2.45% (inactive) |  |
| c1csc(CNc2ncnc3ccc(-c4ccoc4)cc23)c1 | 5.47% (inactive) |  |
| CC(C)(C)c1ccc(-n2cnc3cc(C(=O)N4CCCCC4)ccc32)cc1 | 13.1% (inactive) |  |
| Cc1ccc(NS(=O)(=O)c2ccc3c(c2)CCC(=O)N3)cc1Cl | 8.79% (inactive) |  |

| SMILES | activity change, negative = inhibition | Potency |
| --- | --- | --- |
| COC(=O)Nc1sc2c(c1C(N)=O)CCCC2 | -15.5% (inactive) |  |
| Cc1ccc(C)c(SC2CS(=O)(=O)c3ccccc32)c1 (stereo not given) | 7.11% (inactive) |  |
| C(#Cc1cccs1)c1cccnc1 | 12.1% (inactive) |  |
| COc1cccc(C2c3c(ncn(-c4ccc5c(c4)OCO5)c3=N)Oc3ccc4ccccc4c32)c1 (stereo not given) | 4.24% (inactive) |  |
| CC(=O)c1ccccc1-c1ncc(C)c(NCc2ccc(-c3cccnc3)cc2)n1 | 22.2% (inactive) |  |
| O=[N+]([O-])c1ccccc1S(=O)(=O)N1CCN(S(=O)(=O)c2ccc3c(c2)OCCO3)CC1 | -0.0717% (inactive) |  |
| O=C(OCC#CCSc1nnc(-c2cccc3ccccc23)o1)c1ccc2ccccc2c1 | 6.43% (inactive) |  |
| CN1CCN(c2cccc(Nc3nn4c(=O)c5ccccc5nc4s3)c2)CC1 |  | inactive |
| COc1cccc(Cn2ncc3c4sc(Br)cc4n(C)c3c2=O)c1 | 2.14% (inactive) |  |
| Cc1ccc(S(=O)(=O)Nc2cc3c(cc2C(=O)Nc2nc(-c4ccccc4)cs2)OCO3)cc1 | -1.11% (inactive) |  |
| Cc1cc2c(s1)c1cnn(Cc3ccc(S(C)(=O)=O)cc3)c(=O)c1n2C | 12.6% (inactive) |  |
| Cc1csc(CNc2ncnc3ccc(-c4ccc5c(c4)OCCO5)cc23)c1 | 0.0885% (inactive) |  |
| Cc1ccc(-c2ccc(=O)n(CCNC(C)c3ccco3)n2)cc1 (stereo not given) | -11.6% (inactive) |  |
| Cc1ccc(NS(=O)(=O)c2cccc(Cl)c2)cc1C | 0.342% (inactive) |  |
| FC(F)(F)c1cccc(N2CCN(C(=S)Nc3cc(C(F)(F)F)ccn3)CC2)c1 | -17.1% (inactive) |  |
| CC(C)c1ccccc1-c1ncc(F)c(NCC2CCN(c3cccnc3)CC2)n1 | -26.9% (inactive) |  |
| O=C(CNC(=O)c1ccccc1)OC(C(=O)Nc1ccc2c(c1)OCO2)c1ccccc1 (stereo not given) | 5.45% (inactive) |  |
| CC(=O)C1=C(O)C2c3c[nH]c4cccc(c34)CC2C(C)(C)N(C)C1=O (stereo not given) | -22.7% (inactive) |  |
| Cc1ccc(S(=O)(=O)NCCC(=O)Nc2nc(-c3ccccc3)cs2)cc1 | -0.316% (inactive) |  |
| NCc1ccc(Nc2ncc(F)c(Nc3ccccc3)n2)cc1 | 1.37% (inactive) |  |
